# Results as given in PubChem BioAssay (NCI).
# This is part of a sample that, as a whole, favours compounds with a hit. Of some 83,000 tested, about 20% had one in any assay.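 Percent growth is the endpoint: 0 to 100 indicates growth inhibition (40 means 60% inhibition), 0 means no net growth, and negative values indicate cell death.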 Values without a mark were called inactive. The source made the active and inactive calls. Rule for the calls: active = growth percent below 10; inactive = the rest.
# Columns and labels:
# Test in all cases: NCI-60 one-dose screen, 48 h (100 = growth as untreated, 0 = no growth, -100 = all killed)
# Details in all cases: 10 µM unless noted
# [1] = tested on: NCI-H23 lung
# [2] = tested on: NCI-H226 lung
# [3] = tested on: NCI-H322M lung
# [4] = tested on: HOP-62 NSCLC
# [5] = tested on: NCI-H460 lung
# [6] = tested on: HOP-92 NSCLC
# [7] = tested on: NCI-H522 lung
# [8] = tested on: A549/ATCC NSCLC
# [9] = tested on: 786-0 renal
# [10] = tested on: COLO 205 colon
Compound,growth [1],growth [2],growth [3],growth [4],growth [5],growth [6],growth [7],growth [8],growth [9],growth [10]
NC(=O)c1c(NC(=O)c2cccs2)sc2c1CCC(=O)C2,20.4%,82.9%,77.2%,84.6%,87.5%,36.7%,-0.894% (active),84.8%,76%,34.2%
C=C(CNCCO)[C@@H]1CC[C@]2(CO)CC[C@]3(C)[C@H](CC[C@@H]4[C@@]5(C)CCC(N)C(C)(C)[C@@H]5CC[C@]43C)[C@@H]12 (stereo not given in full),83.7%,88%,80.2%,71.4%,-26.8% (active),54.5%,0.745% (active),36.2%,11%,-74.7% (active)
C#CCOc1cccc(-c2ncnc3cc(NC(=O)C=C)ccc23)c1,69%,69.9%,70.3%,36.4%,29.1%,14.9%,10.5%,44.5%,29.9%,24.4%
CC(=O)OC(c1ccccc1)C1CCOC1=O (stereo not given),93.8%,93.6%,106%,99.2%,109%,93.2%,78.1%,99%,94.8%,170%
Cc1ncc(C(=O)Nc2ccc(CN3CCN(C)CC3)c(C(F)(F)F)c2)cc1C#Cc1cnc(N)c2ncccc12,38.4%,42.6%,30.3%,20.6%,27.1%,14.7%,26.2%,21.2%,-71.4% (active),1.6% (active)
COc1cc2c(cc1OCCCCN1CCN(C(=S)SCCC(C#N)(c3ccccc3)c3ccccc3)CC1)N=C[C@@H]1CCCN1C2=O,-33.8% (active),-44.2% (active),-81.1% (active),7.67% (active),-73.9% (active),-72.4% (active),-54.1% (active),-32.1% (active),-85.2% (active),-7.95% (active)
O=C(O)/C=C/C(=O)Nc1cccc(Cn2nnc3cc(Cl)c(Cl)cc32)c1,97.3%,89.8%,101%,98.4%,105%,97.5%,96.2%,102%,99.7%,112%
Cc1ccc2c(-n3nc(C#N)c(C#N)c3N)cc(=O)[nH]c2c1,88.9%,78.7%,66.8%,68.1%,81.1%,84.3%,77%,91%,85.3%,97.8%
Nc1nc(N)c2c(n1)NC(c1cccc(Nc3ccnc4cc(C(F)(F)F)ccc34)c1)CC(c1ccc(Br)cc1)=N2 (stereo not given),66.3%,93.9%,96.1%,58.2%,29.9%,42.8%,48.8%,45.9%,68.9%,34%
N#CSc1c[nH]c2cccc(/C=C/C(=O)/C=C(O)/C=C/c3cccc4[nH]cc(SC#N)c34)c12,-36.8% (active),-73.1% (active),-47.5% (active),-32.6% (active),-22.9% (active),-72% (active),-68.2% (active),-69.7% (active),-60.3% (active),-77.7% (active)
CCOC(=O)C#Cc1c(C(=O)OCC)nnn1Cc1ccc(C(F)(F)F)cc1,97.9%,71.9%,93.4%,103%,95.8%,65.5%,-15.1% (active),95.8%,43.6%,17.2%
CCOC(=O)c1cc(C(=O)c2cc(OC)c(OC)c(OC)c2)n2ccccc12,38.9%,34.5%,49.7%,28.3%,14.2%,54.1%,26%,25.7%,35.5%,-31.8% (active)
CCN1C(=O)N(CC)C2C1NN=c1s/c(=C3\C(=O)N(CCC(C)C)c4ccccc43)c(=O)n12 (stereo not given),30.8%,56.3%,52.1%,38.9%,5.57% (active),40.4%,1.9% (active),14.2%,29.1%,12.3%
Cc1ccc(S(=O)(=O)N2CCC(=O)c3ccccc32)cc1,85%,93.9%,89.3%,80.8%,86.5%,80.8%,84%,102%,93.7%,76.4%
CCN1C(=O)N(CC)C2C1NN=c1s/c(=C3\C(=O)N(CC(C)C)c4ccccc43)c(=O)n12 (stereo not given),31.1%,61.5%,58.1%,45.6%,5.36% (active),66.3%,-2.72% (active),21.6%,37.2%,17.6%
O=C(/C=C/c1cccc(Cl)c1Cl)Nc1ncc(Cc2ccccc2Cl)s1,79.2%,67.7%,78.5%,42.4%,33.9%,61.6%,17.5%,58.2%,68.7%,45.4%
O=C(CN1CCCCCC1)Nc1nc2ccc(NCc3ccc(Cl)cc3)cc2s1,97.3%,93.5%,108%,103%,97%,90.9%,84.7%,98.7%,104%,109%
O=C(CSc1nc(-c2ccccc2)cc(=O)[nH]1)Nc1nc(-c2ccccc2)cs1,84.3%,76.2%,93.4%,109%,106%,72.5%,74.4%,95.3%,103%,115%
CNC(C)[C@H]1CCC2C3CC=C4C(=O)[C@@H](NC(=O)C=C(C)C)CC[C@]4(C)C3CC[C@@]21C (stereo not given in full),30.1%,46.5%,13.9%,-4.38% (active),-24.6% (active),9.2% (active),58.5%,30.3%,3.96% (active),-82.4% (active)
CC/C=C\CCC/C=C1/C(=O)C=C[C@@H]1C/C=C\CCCC(=O)OC,34.9%,77%,101%,42.3%,52.4%,83.4%,11.7%,79%,69.3%,49.7%
C=C(C)[C@@H]1CC[C@]2(C(N)=O)CC[C@]3(C)[C@H](CC[C@@H]4[C@@]5(C)CC[C@H](OCCC#N)C(C)(C)[C@@H]5CC[C@]43C)[C@@H]12,91.3%,84.1%,73.3%,95%,79%,78.1%,77.5%,74.6%,94.8%,86.1%
COc1cccc(NCc2nnc(Nc3ccc(Cl)cc3)c3ccccc23)c1,2.05% (active),-22.9% (active),3.32% (active),-17.1% (active),0.101% (active),-32.8% (active),-43.8% (active),2.56% (active),-5.76% (active),-22.2% (active)
c1ccc(CCNc2c3ccccc3nc3ccccc23)cc1,38.6%,56.3%,46.6%,55.1%,15.3%,-1.55% (active),39.8%,32.7%,38.1%,21.2%
CCn1c(-c2cc3c([nH]c4ccccc43)c(-c3cccc(O)c3)n2)n[nH]c1=S,68.4%,75.9%,73.2%,18.3%,47.1%,12.7%,-10.6% (active),38%,13.5%,92.5%
S=C(c1ccc2c(c1)OCO2)N1CCN(c2cccc(Cl)c2)CC1,35%,34.2%,57.3%,37.5%,6.73% (active),63.9%,2.22% (active),35.9%,37.8%,25.4%
COc1cc(Cl)c(C)cc1NC(=O)c1cc2ccccc2cc1O,2% (active),13.3%,9.8% (active),26.5%,6.83% (active),-15.4% (active),-11.5% (active),10%,14.1%,86.9%
